Shown are actives, neighbours in structure and some others; about 3.8% of the full set was active somewhere.
HepG2 tox: kills HepG2 cells in TGF-b inhibitor counter-screen | 410,000 compounds, 0.76% hits | Potency, µM (doses to about 46.1 µM), inactives show at the top dose activity change, negative = cytotoxicity, usual class: cytotoxic | HepG2 CAGA-GFP viability, ATP luminescence, 18 h | AID 588856
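HepG2 CAGA-GFP cells (1000/well, DMEM with 1% FBS) received compound, then TGF-beta at 500 pg/mL final, and were incubated 18 hours at 37 degrees C. Viability was read by CellTiter-Glo luminescence. Media-only wells were set as complete cell-killing and DMSO as no toxicity.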
Nrf2 inh: inhibitors of Nrf2 signaling; AID 504444; Potency, µM (series often up to 46 µM), for inactives: top-dose activity change, negative = inhibition, most hits filed as inhibitors; A549 ARE-Fluc reporter, luciferase luminescence, 18-24 h; 360,000 compounds, 2.1% hits; note: % is set by controls: 0 for no effect and ±100 for the full control effect; nearly all actives have a fitted effect of over 60% in size
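Cells were seeded and rested 2 h, then exposed to compounds for 18-24 h. CellTiter-Fluor was read first as a viability measure. BugLite was added 15 min before the final luminescent read of ARE-luciferase activity in A549 cells.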
TGFb SMAD3 inh: inhibitors of TGF-b signaling; HepG2 CAGA-GFP TGF-b/SMAD3 reporter, GFP fluorescence, 18 h; TGF-beta stimulated, 500 pg/mL final; Potency, µM (doses to about 46.1 µM), for inactives: at the highest dose activity, negative = inhibition, usual class: inhibitors; 410,000 compounds, 1.2% hits; AID 588855; note: % is set by controls: 0 for no effect and ±100 for the full control effect; nearly all actives have a fitted effect of over 65% in size
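Using HEPG2 CAGA-GFP reporter cells at 1000 cells/well, we pinned test compounds, stimulated with recombinant TGF-beta (500 pg/mL final) and measured total well GFP after 18 h.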
A549 tox-1: counter-screen for Nrf2 inhibitors: cytotoxicity in A549 cells | A549 ARE-Fluc cells, CellTiter-Fluor viability, 18-24 h | Potency, µM (top dose mostly 46 µM), inactives show at the highest dose activity change, negative = cytotoxicity, hits mostly inhibitors | 390,000 compounds, 0.16% hits; note: % is set by controls: 0 for no effect and ±100 for the full control effect
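Cytotoxicity counterscreen: CellTiter-Fluor fluorescence was measured in A549 ARE_Fluc cells after 18-24 h of compound exposure in a concentration series. The subsequent BugLite luminescent read reports ARE-luciferase activity.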
ATXN2 expr inh: reduces ATXN2 reporter expression in HEK-293 cells; AID 1745845; HEK-293 ATXN2-luciferase reporter, luminescence, 24 h; Potency, µM (titrated, usually from 57 µM), without a hit: top-dose activity change, negative = inhibition, hits mostly inhibitors; 360,000 compounds, 0.72% hits; note: % is set by controls: 0 for no effect and ±100 for the full control effect; nearly all actives have a fitted effect of over 55% in size
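qHTS (up to 57 uM final) was run with 24 h compound exposure of reporter cells at 37 °C. Each well was multiplexed: SteadyGlo luminescence measured ATXN2-luciferase expression after a fluorogenic Gly-Phe-AFC viability readout (25 uM final).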
ATXN viability: viability counter-screen for ATXN expression inhibitors; 400,000 compounds, 0.49% hits; Potency, µM (highest dose often 56.7 µM), hits mostly cytotoxic; AID 651635; S2 cells (HEK-293 line with an ATXN2-luciferase reporter) viability, CellTiter-Fluor protease fluorescence, 24 h; note: nearly all actives have a fitted effect of over 40% in size
FLuc counter 3: blocks purified firefly luciferase in Nrf2 counterscreen. shares compounds with Nrf2 inh. purified firefly luciferase, luminescence inhibition. Potency, µM (top dose mostly 57.5 µM), inactives show at the highest dose activity change, negative = inhibition, hits mostly inhibitors. 1,400 compounds, 4% hits. AID 720522; note: % is set by controls: 0 for no effect and ±100 for the full control effect; nearly all actives have a fitted effect of over 65% in size
Target sequence (P08659 whole entry, looked up): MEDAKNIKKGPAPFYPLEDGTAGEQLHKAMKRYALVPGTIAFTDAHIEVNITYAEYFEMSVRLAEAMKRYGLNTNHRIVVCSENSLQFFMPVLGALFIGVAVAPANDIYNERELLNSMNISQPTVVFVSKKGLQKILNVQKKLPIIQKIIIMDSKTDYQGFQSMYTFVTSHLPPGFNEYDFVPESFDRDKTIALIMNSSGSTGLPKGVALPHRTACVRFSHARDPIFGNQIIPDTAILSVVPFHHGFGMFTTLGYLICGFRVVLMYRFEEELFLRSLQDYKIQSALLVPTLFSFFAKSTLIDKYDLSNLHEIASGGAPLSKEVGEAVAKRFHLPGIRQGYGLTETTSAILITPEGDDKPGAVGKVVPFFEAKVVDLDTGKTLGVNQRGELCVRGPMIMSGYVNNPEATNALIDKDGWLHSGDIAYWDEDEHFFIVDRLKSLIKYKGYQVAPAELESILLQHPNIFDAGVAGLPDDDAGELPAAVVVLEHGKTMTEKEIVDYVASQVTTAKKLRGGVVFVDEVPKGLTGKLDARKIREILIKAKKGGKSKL
A549 tox-2: counter-screen for Nrf2 inhibitors: cytotoxicity in A549 ARE cells. shares compounds with Nrf2 inh. A549 ARE-Fluc cells, cytotoxicity counterscreen. Potency, µM (highest dose often 46.1 µM), for inactives: at the highest dose activity change, negative = cytotoxicity, most hits filed as inhibitors. 1,400 compounds, 2% hits. AID 720523;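 note: cells exposed to compounds for 18 to 24 hours; % is set by controls: 0 for no effect and ±100 for the full control effect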
ARE-Fluc inh: confirmation of Nrf2 inhibitors in A549 ARE reporter cells; shares compounds with Nrf2 inh; A549 ARE-firefly luciferase reporter, luminescence; Potency, µM (top dose mostly 46.1 µM), without a hit: at the top dose activity change, negative = inhibition, hits mostly inhibitors; 1,400 compounds, 74% hits; AID 720524; note: % is set by controls: 0 for no effect and ±100 for the full control effect; nearly all actives have a fitted effect of over 65% in size
* hit, by the source's call; [ ] = dose if it differs, or a comment. Calls come from the whole dose curve; as a rule, active = well fitted curve in the direction sought with a large enough effect; inconclusive = small, poorly fitted or top-dose-only effect, or another doubt; inactive = no such curve, though single readings can be large; an effect the other way counts as inactive or inconclusive. Potency is the fitted concentration of half-maximal effect.

How did COc1ccc(OC)c(C[C@H](C)N)c1 do in these assays?
ATXN viability: inactive

How did C=CCC1([C@H](C)CCC)C(=O)NC(=O)NC1=O do in these assays?
ATXN2 expr inh: 9%[116 µM]; ATXN viability: inactive

Results for Cc1ccccc1N1CCN(C2CCCN(C(=O)Cc3c(C)noc3C)C2)CC1 (configuration not stated) ?
HepG2 tox: -6%; Nrf2 inh: inconclusive; TGFb SMAD3 inh: 8%; A549 tox-1: -5%; ATXN2 expr inh: 9%; ATXN viability: inactive

Results for Cc1ccc2nc(-c3ccncc3)cc(C(=O)N3CCC4(CC3)OCCO4)c2c1 ?
HepG2 tox: -8%; TGFb SMAD3 inh: inconclusive; A549 tox-1: -1%; ATXN2 expr inh: 4%; ATXN viability: inactive

Results for COc1cc2c(cc1OC)[C@@H]1C(=O)c3ccc4c(c3O[C@@H]1CO2)C[C@H](C(C)C)O4 ?
HepG2 tox: -32%; Nrf2 inh: 0.29µM*; TGFb SMAD3 inh: inconclusive; A549 tox-1: -13%; ATXN2 expr inh: inconclusive; ATXN viability: inactive; FLuc counter 3: 0%; A549 tox-2: -15%; ARE-Fluc inh: 0.23µM*

Results for O=C(N/N=C/c1c(O)n(CCc2ccccc2)c(=O)[nH]c1=O)c1ccccc1O ?
HepG2 tox: -27%; Nrf2 inh: 23%; TGFb SMAD3 inh: -2%; A549 tox-1: -2%; ATXN viability: inactive

Results for C[C@@H]1O[C@@H](O[C@@H]2C=C3CC[C@@H]4[C@@H](CC[C@]5(C)[C@H](c6ccc(=O)oc6)CC[C@@]45O)[C@@]3(C)CC2)[C@H](O)[C@H](O)[C@H]1O ?
HepG2 tox: -61%; TGFb SMAD3 inh: 0.32µM*; ATXN2 expr inh: 0.019µM*; FLuc counter 3: 2%; A549 tox-2: inconclusive; ARE-Fluc inh: 0.01µM*

What do the screens show for `CC(=O)c1ccc(NC(=O)CSc2nc(=O)cc(N)n2-c2ccccc2)cc1`?
HepG2 tox: -3%; Nrf2 inh: inconclusive; TGFb SMAD3 inh: 1%; A549 tox-1: 2%; ATXN2 expr inh: 45%; ATXN viability: inactive

What do the screens show for `COC1C(O)C(C)OC(OC2CCC3(C)C(CCC4C3C(O)CC3(C)C(C5=CC(=O)OC5)CCC43O)C2)C1O` (configuration not stated)?
HepG2 tox: -38%; Nrf2 inh: 0.15µM*; TGFb SMAD3 inh: 2µM*; A549 tox-1: inconclusive; ATXN2 expr inh: 0.4µM*; ATXN viability: inconclusive; FLuc counter 3: 1%; A549 tox-2: inconclusive; ARE-Fluc inh: 0.12µM*

What do the screens show for `CC(O)C1C=CC=CC(=O)OC2CC3OC4C5OC5(C)CCC4(COC(=O)C4OC4(C)C(O)CO1)C2(C)C31CO1` (configuration not stated)?
HepG2 tox: 7%; Nrf2 inh: 0.23µM*; TGFb SMAD3 inh: 0.25µM*; ATXN2 expr inh: inconclusive; ATXN viability: 0.0067µM*

Assay outcomes deposited in PubChem BioAssay by National Center for Advancing Translational Sciences (NCATS).
